Here are results for 14 molecules from PubChem BioAssay.

Activity calls are given as the source filed them.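 How the source made its calls, unless noted: active means NADPH fluorescence slope more negative than the mean of all samples by about 3 SD, 99.7% confidence; inactive means the rest.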

Assay [1] is described as follows: inhibitors of TNFa-induced NFkB p65 translocation, primary screen, imaging, HUVEC, MLSMR starter and 10KST1 sets (AID 438;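 active means inhibition above 20% together with a positive visual image hit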;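 further: compound added about 3h40 before a 20 min TNFalpha stimulation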;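 on inhibition: signal is the nuclear over cytoplasmic p65 intensity ratio per well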). Particulars: HUVEC TNFa-induced p65 nuclear translocation; cell count: measured here: nuclei count (cytotoxicity indicator), at 2.08 µM; inhibition: at 2 µM, stronger effect = higher value, 0% TNFa-plus-vehicle, 100% no-TNFa wells.
Assay [2] can be described thus: inhibitors of mutant huntingtin aggregation, primary screen, imaging, exon1htt(103Q)mCFP cells, high-content imaging (AID 483;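 active means visual image review flags a hit and inhibition of aggregation exceeds 20%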;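 further: compound exposure lasted 3 days before fixation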;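 on nuclei count: percent of the per-plate median nuclei count of sample wells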). To be noted: exon1htt(103Q)mCFP cell line, aggregate imaging, at 2 µM; inhibition of aggregation: stronger effect = higher value; nuclei count: measured here: cell count, toxicity.
Assay [3] in a line: inhibitors of E-selectin induction by TNFa, primary screen, imaging, HUVEC, immunofluorescence, MLSMR starter and 10KST1 sets (AID 487;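 active means visually confirmed hit in the image check and inhibition above 20%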;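 on inhibition: signal is fraction of cell area covered by stained E-selectin grains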;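 on nuclei count: 100% = median nuclei count of all wells on the same plate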). To be noted: HUVEC TNFalpha-induced E-selectin immunofluorescence imaging, at 2 µM; inhibition: stronger effect = higher value; nuclei count: measured here: cell number, toxicity.
Assay [4] concerns the target Voltage-gated potassium channel subunit beta-2 (Rattus norvegicus) (UniProt P62483). Description: KvBeta enzyme negative modulators, primary screen, biochemical, NADPH fluorescence (AID 622;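 active means fluorescence slope higher than the sample average by over 3 SD, cut at about -0.22 in these data, passing the limit was not always enough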;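 further: slope of raw intensity against log time taken from 70 to 1610 s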). To be noted: recombinant KvBeta, 4-cyanobenzaldehyde reduction, at 10 µM, stronger effect = higher value.
Assay [5] shares this target. Description: KvBeta positive modulators, primary screen, biochemical, NADPH fluorescence (AID 623).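 Further: fluorescence intensity change per second fitted from 20 to 320 s.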 To be noted: Recombinant KvBeta, NADPH fluorescence decrease slope, 10 min; at 10 µM; stronger effect = lower value.
Assay [6] has as its target Alpha-2C adrenergic receptor (Homo sapiens) (UniProt P18825). Description: modulators of alpha2C/GIRK thallium flux, primary screen, cell-based, HEK293 alpha2C/GIRK1/2 (AID 624;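 active means fluorescence slope after compound addition differing from the mean of all screened samples at 99.7% confidence, in either direction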;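 further: slope of fluorescence ratio to pre-addition baseline per second over 15 to 24 s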). To be noted: thallium flux BTC fluorescence, at 10 µM, actives lie on both sides.
The nature of assay [7]: inhibitors of Sendai virus-induced IRF3 signaling, primary screen, TLR/RLR signaling modifier project, cell-based, Sendai virus stimulus, luciferase, 10K MLSCN set (AID 602276;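 active means inhibition at or above 50% at 10 µM; inactive means inhibition below 50%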;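 further: firefly luciferase from ISG56 promoter only with Renilla not read in this screen; 0% = Sendai virus plus DMSO and 100% = medium plus DMSO without virus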). To be noted: HEK293 RL24 IRF3 luciferase reporter, at 10 µM, stronger effect = higher value.
Assay [8] in a line: inhibitors of poly I:C-induced TLR3 signaling, primary screen, cell-based, poly I:C stimulus, luciferase, 10K MLSCN set (AID 602277;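 active means inhibition of the reporter signal at or above 50%; inactive means inhibition below 50%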). To be noted: HEK293-TLR3 RL24 IRF3 luciferase reporter, at 10 µM, stronger effect = higher value.

Voltage-gated potassium channel subunit beta-2 (Rattus norvegicus), sequence (P62483 whole entry, looked up): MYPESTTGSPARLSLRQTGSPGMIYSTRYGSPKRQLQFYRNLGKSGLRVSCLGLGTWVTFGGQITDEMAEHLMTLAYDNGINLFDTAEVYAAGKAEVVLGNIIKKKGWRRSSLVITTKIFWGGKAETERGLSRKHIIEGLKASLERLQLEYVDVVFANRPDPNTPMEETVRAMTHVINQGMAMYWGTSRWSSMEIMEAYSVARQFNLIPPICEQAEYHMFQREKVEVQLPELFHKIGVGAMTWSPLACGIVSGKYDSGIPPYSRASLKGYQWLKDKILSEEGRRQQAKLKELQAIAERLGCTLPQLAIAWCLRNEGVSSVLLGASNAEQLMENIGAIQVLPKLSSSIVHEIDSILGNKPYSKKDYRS
Alpha-2C adrenergic receptor (Homo sapiens), sequence (P18825 whole entry, looked up): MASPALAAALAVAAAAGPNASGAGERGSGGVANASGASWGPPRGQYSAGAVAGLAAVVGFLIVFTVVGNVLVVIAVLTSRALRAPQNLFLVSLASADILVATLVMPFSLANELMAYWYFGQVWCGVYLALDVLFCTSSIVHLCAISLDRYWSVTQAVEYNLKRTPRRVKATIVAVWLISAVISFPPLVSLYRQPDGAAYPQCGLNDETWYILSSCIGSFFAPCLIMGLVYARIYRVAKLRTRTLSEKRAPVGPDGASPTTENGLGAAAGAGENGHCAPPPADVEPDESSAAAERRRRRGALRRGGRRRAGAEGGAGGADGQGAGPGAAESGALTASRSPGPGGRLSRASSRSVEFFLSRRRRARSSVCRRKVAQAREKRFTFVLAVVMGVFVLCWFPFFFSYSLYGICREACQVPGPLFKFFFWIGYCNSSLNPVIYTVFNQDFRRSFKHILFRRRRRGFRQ

Take `CCCCc1cc2c(c(NC(C)=O)n1)c(=O)oc1ccccc12`: the cell count in assay [1] is 620. Moreover, the inhibition in assay [1] was -9.4% (inactive); in assay [3] it was 3.6% (inactive); in assay [7], 12.1% (inactive); in assay [8], 40.5% (inactive). Moreover, the inhibition of aggregation in assay [2] is 14.7% (inactive). For the same molecule, the figures for the nuclei count in assay [2] and in assay [3] were 110% and 104%, respectively. The fluorescence slope in assay [4] was -0.509 (inactive). In assay [5], the NADPH fluorescence slope is -2.7e-05 (inactive). Further, in assay [6], the slope was 0.00617 (inactive).

As to `COc1cc(NC(=O)c2nccnc2C(=O)O)cc(OC)c1`, the cell count in assay [1] amounted to 856. Moreover, the inhibition was 1.2% (inactive) in assay [1], -30.5% (inactive) in assay [3], -3.73% (inactive) in assay [7] and 6.75% (inactive) in assay [8]. For the same molecule, in assay [2], the inhibition of aggregation was -12.8% (inactive). In addition, the nuclei count came to 81.8% in assay [2] and 117% in assay [3]. The fluorescence slope in assay [4] is -0.554 (inactive). Further, the NADPH fluorescence slope in assay [5] was -2e-05 (inactive). Besides, the slope in assay [6] is 0.00607 (inactive).

For `C=CCn1c(Cc2cccs2)nnc1SCC(=O)Nc1ccc(OC)c(OC)c1`, the cell count in assay [1] was found to be 268. For the same molecule, the inhibition in assay [1] was 4% (inactive); in assay [3], -26.5% (inactive); in assay [7], 13.5% (inactive); in assay [8], 26.6% (inactive). Moreover, the inhibition of aggregation in assay [2] is 19.5% (inactive). For the same molecule, the nuclei count in assay [2] came to 87.7%; in assay [3] it was 134%. The fluorescence slope in assay [4] was -0.445 (inactive). Moreover, the NADPH fluorescence slope in assay [5] was -1.9e-05 (inactive). Also, the slope in assay [6] is 0.00229 (inactive).

On to `COc1cccc(NC(=O)CSc2nnnn2C(C)C)c1`, for which, in assay [1], the cell count is 738. The inhibition is 6.1% (inactive) in assay [1], -4.8% (inactive) in assay [3], 0.303% (inactive) in assay [7] and -4.86% (inactive) in assay [8]. In addition, in assay [2], the inhibition of aggregation was -20.3% (inactive). In addition, the nuclei count stood at 109% in assay [2] and 123% in assay [3]. For the same molecule, the fluorescence slope in assay [4] was -0.538 (inactive). In assay [5], the NADPH fluorescence slope was -9e-05 (inactive). The slope in assay [6] was 0.00723 (inactive).

Consider `O=C(CSCc1cccc(F)c1)N1CCN(c2ccccc2)CC1`, for which, in assay [1], the cell count was 545. Moreover, the inhibition in assay [1] was -14.3% (inactive); in assay [3], -66.2% (inactive); in assay [7], -32.3% (inactive); in assay [8] it was -145% (inactive). In addition, the inhibition of aggregation in assay [2] is 33.7% (inactive). Besides, the nuclei count in assay [2] worked out at 68.7%; in assay [3], 123%. Moreover, the fluorescence slope in assay [4] was -0.398 (inactive). Further, in assay [5], the NADPH fluorescence slope is -5.3e-05 (inactive). The slope in assay [6] was 0.00288 (inactive).

Consider `CCOC(=O)CSC1=C(C#N)C(c2ccc(Cl)cc2)C(C(=O)OC)C(=O)N1` (centres undefined), for which, in assay [1], the cell count worked out at 495. For the same molecule, the inhibition in assay [1] is 4.4% (inactive); in assay [3], -80% (inactive); in assay [7], 7.95% (inactive); in assay [8] it was 25.3% (inactive). Further, in assay [2], the inhibition of aggregation is -24.6% (inactive). The nuclei count in assay [2] stood at 40.5%; in assay [3] it was 95.7%. Also, the fluorescence slope in assay [4] is -0.394 (inactive). Moreover, the NADPH fluorescence slope in assay [5] was -5.6e-05 (inactive). Further, the slope in assay [6] is 0.00371 (inactive).

Take `Cc1cccc(N2CCN(Cc3c(C)n(C)n(-c4ccccc4)c3=O)CC2)c1C`: the cell count in assay [1] turned out to be 451. In addition, the inhibition in assay [1] is 0.5% (inactive); in assay [3] it was -29.6% (inactive); in assay [7], 13.4% (inactive); in assay [8] it was 18.5% (inactive). In assay [2], the inhibition of aggregation was 9.8% (inactive). Further, the nuclei count in assay [2] was 92.6%; in assay [3], 124%. For the same molecule, in assay [4], the fluorescence slope was -0.465 (inactive). In assay [5], the NADPH fluorescence slope is 5.9e-05 (inactive). In assay [6], the slope was 0.00748 (inactive).

`O=C(C1COc2ccccc2O1)N1CCCC1` (centres undefined): in assay [1], the cell count came to 283. In addition, the inhibition in assay [1] is -8.4% (inactive); in assay [3] it was -72.5% (inactive); in assay [7] it was -11.4% (inactive); in assay [8], 3.67% (inactive). Also, the inhibition of aggregation in assay [2] is 32.8% (active). Also, the nuclei count in assay [2] amounted to 83.7%; in assay [3], 99.2%. Moreover, in assay [4], the fluorescence slope was -0.332 (inactive). The NADPH fluorescence slope in assay [5] is 1.7e-05 (inactive). In addition, the slope in assay [6] is 0.0093 (inactive).

Take `CC1Cc2nc(SCC(=O)N3CCCc4ccccc43)n(C)c(=O)c2S1` (centres undefined): the cell count in assay [1] was 647. In addition, the inhibition in assay [1] is 0.5% (inactive); in assay [3], 5.3% (inactive); in assay [7] it was 6% (inactive); in assay [8], 20.4% (inactive). For the same molecule, in assay [2], the inhibition of aggregation was -0.9% (inactive). In addition, the nuclei count in assay [2] amounted to 46.7%; in assay [3] it was 118%. For the same molecule, the fluorescence slope in assay [4] is -0.543 (inactive). Besides, in assay [5], the NADPH fluorescence slope was -1.5e-05 (inactive). For the same molecule, the slope in assay [6] is 0.00618 (inactive).

For the molecule `COc1cccc(C2CC(c3ccccc3)n3ncnc3N2)c1` (centres undefined), the cell count in assay [1] was determined as 564. Also, the inhibition in assay [1] was 4.1% (inactive); in assay [3] it was 17.4% (inactive); in assay [7] it was 5.93% (inactive); in assay [8], 33.2% (inactive). Moreover, the inhibition of aggregation in assay [2] is -12% (inactive). Moreover, the nuclei count in assay [2] amounted to 90.7%; in assay [3], 82%. In assay [4], the fluorescence slope is -0.6 (inactive). Moreover, in assay [5], the NADPH fluorescence slope was -2.8e-05 (inactive). In assay [6], the slope is 0.00718 (inactive).

As to `O=C(NCc1ccccc1)C1CCN(S(=O)(=O)c2cccc3cccnc23)CC1`, in assay [1], the cell count was found to be 823. In addition, the inhibition was -3% (inactive) in assay [1], -37.7% (inactive) in assay [3], -3.36% (inactive) in assay [7] and 33.1% (inactive) in assay [8]. For the same molecule, the inhibition of aggregation in assay [2] was 19% (inactive). The nuclei count in assay [2] is 65.6%; in assay [3] it was 111%. For the same molecule, in assay [4], the fluorescence slope is -0.57 (inactive). For the same molecule, the NADPH fluorescence slope in assay [5] was 1.3e-05 (inactive). For the same molecule, in assay [6], the slope was 0.00702 (inactive).

`CCC(=O)c1ccc(OCC(O)CN2CCN(S(=O)(=O)N3CCCCC3)CC2)cc1` (centres undefined): in assay [1], the cell count was determined as 450. The inhibition was 1.3% (inactive) in assay [1], -47.7% (inactive) in assay [3], 14.1% (inactive) in assay [7] and 9.85% (inactive) in assay [8]. Moreover, the inhibition of aggregation in assay [2] is -4.1% (inactive). Besides, the nuclei count came to 102% in assay [2] and 184% in assay [3]. Besides, the fluorescence slope in assay [4] is -0.592 (inactive). In addition, the NADPH fluorescence slope in assay [5] was -1.7e-05 (inactive). Besides, the slope in assay [6] was 0.00309 (inactive).

As for `COc1cccc(C2=NOC(C(=O)Nc3cc(C)nn3-c3ccccc3)C2)c1OC` (centres undefined), the cell count in assay [1] came out at 570. The inhibition was -6.2% (inactive) in assay [1], -19.4% (inactive) in assay [3], 16.2% (inactive) in assay [7] and 23.8% (inactive) in assay [8]. Besides, the inhibition of aggregation in assay [2] was -1.5% (inactive). The nuclei count in assay [2] turned out to be 105%; in assay [3], 107%. The fluorescence slope in assay [4] was -0.586 (inactive). Besides, the NADPH fluorescence slope in assay [5] is -5.4e-05 (inactive). In assay [6], the slope is 0.00584 (inactive).

Take `COCCn1nnnc1C(c1cc2ccc(OC)cc2[nH]c1=O)N1CCc2ccccc2C1` (centres undefined): the cell count in assay [1] was determined as 454. Moreover, the inhibition in assay [1] was 7.5% (inactive); in assay [3], -43% (inactive); in assay [7] it was 29.3% (inactive); in assay [8], 37.8% (inactive). In addition, the inhibition of aggregation in assay [2] is -1.5% (inactive). In addition, the values for the nuclei count in assay [2] and in assay [3] were 86.9% and 95.9%, respectively. In assay [4], the fluorescence slope is -0.503 (inactive). Further, the NADPH fluorescence slope in assay [5] is -1.3e-05 (inactive). Moreover, the slope in assay [6] is 0.00527 (inactive).
